DT40 TDP1 no CPT – qHTS for Inhibitors of human tyrosyl-DNA phosphodiesterase 1 (TDP1): qHTS in cells in absence of CPT; Potency, µM (series often up to 46.2 µM), inactives show at the highest dose activity change, negative = growth inhibition, actives largely listed as inhibitors; 420,000 compounds, 15% hits; DT40 Tdp1-/- hTDP1 cells, no CPT, ATP luminescence, 48 h; further: potency means the concentration at half of the fitted maximal effect; nearly all actives have a fitted effect of over 55% in size
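No-CPT arm: Tdp1-/-;hTDP1 DT40 cells (400/well) plus compounds, incubated ≥48 hr at 37 °C. Readout CellTiter-Glo luminescence.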
HT1080 IDH1KD tx – toxicity to HT-1080 IDH1 knockdown cells (counter line); HT-1080 IDH1 knockdown viability, ATP luminescence, 48 h; Potency, µM (series often up to 46.1 µM), for inactives: at the highest dose activity, negative = toxicity, most hits filed as cytotoxic; 360,000 compounds, 2% hits;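 further: potency means the concentration at half of the fitted maximal effect; 0% = DMSO wells and -100% = cell-free medium wells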
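Using the IDH1-knockdown HT-1080 line run in the same batch and compound series as the NT line, viability after 48 h at 37 °C was determined by CellTiter-Glo luminescence and expressed as % activity.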
DT40 TDP1 CPT – growth inhibition of DT40 Tdp1-/-;hTDP1 cells with camptothecin (screen for TDP1 inhibitors); chicken DT40 Tdp1-/-;hTDP1 cells + 20 nM CPT, ATP luminescence, 48 h; 420,000 compounds, 12% hits; Potency, µM (series often up to 46.2 µM), inactives show at the highest dose activity change, negative = growth inhibition, usual class: inhibitors; further: potency means the concentration at half of the fitted maximal effect; nearly all actives have a fitted effect of over 55% in size
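Cell growth measured by CellTiter-Glo luminescence after a minimum 48 h, 37 C compound exposure with 20 nM CPT in Tdp1-knockout DT40 cells stably expressing hTDP1, seeded 400/well; qHTS titration format.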
ALOX12 inh – blocks human arachidonate 12S-lipoxygenase. purified 12hLO, xylenol orange hydroperoxide absorbance. P18054. Potency, µM (top dose mostly 108 µM), inactives show top-dose activity change, negative = inhibition, most hits filed as inhibitors. 580,000 compounds, 1.1% hits. AID 1671190; further: potency means the concentration at half of the fitted maximal effect
Target sequence (P18054 whole entry, looked up): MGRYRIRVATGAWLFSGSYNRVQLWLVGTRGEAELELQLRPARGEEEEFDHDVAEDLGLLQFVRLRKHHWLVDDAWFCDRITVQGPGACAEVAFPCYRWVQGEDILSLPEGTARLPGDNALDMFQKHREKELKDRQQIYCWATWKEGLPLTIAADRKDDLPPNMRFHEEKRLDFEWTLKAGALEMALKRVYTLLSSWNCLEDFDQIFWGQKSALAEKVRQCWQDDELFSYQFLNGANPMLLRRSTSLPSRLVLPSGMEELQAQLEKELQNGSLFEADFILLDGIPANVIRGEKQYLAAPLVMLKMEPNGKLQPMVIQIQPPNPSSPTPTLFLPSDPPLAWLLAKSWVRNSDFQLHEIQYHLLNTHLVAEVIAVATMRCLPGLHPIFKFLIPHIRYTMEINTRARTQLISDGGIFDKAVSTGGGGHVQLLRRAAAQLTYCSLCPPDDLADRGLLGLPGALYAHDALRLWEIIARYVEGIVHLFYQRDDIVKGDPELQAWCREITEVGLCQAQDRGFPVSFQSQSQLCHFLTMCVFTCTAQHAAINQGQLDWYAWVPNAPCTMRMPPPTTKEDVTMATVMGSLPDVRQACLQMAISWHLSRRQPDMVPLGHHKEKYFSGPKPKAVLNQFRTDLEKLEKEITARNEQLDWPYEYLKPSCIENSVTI
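Hydroperoxide product was detected by ferrous iron/xylenol orange as the 573 to 405 nm absorbance ratio. Arachidonic acid at 40 uM (final) was turned over for 30 min at room temperature by 150 nM human 12hLO, pH 7.0 Hepes buffer, after 15 min compound preincubation.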
IL1B secr inh – inhibitors of inflammasome signaling (IL-1 beta secretion); THP-1 LPS/ATP IL-1B secretion, AlphaLISA, 16 h; stronger effect = lower value; 360,000 compounds, 4.7% hits; activity change, % at 57.5 µM; in the data active means activity change below about -50%; inconclusive means mostly about -30% to -49%
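THP-1 cells pretreated 1 hr with compounds (up to 57.5 uM final), then stimulated with LPS (250 ng/mL final) plus ATP (1.25 mM final); secreted IL-1B measured by AlphaLISA after 16 hr, decreased signal indicating inhibition.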
HT1080-NT tox – kills 2HG-producing HT-1080-NT fibrosarcoma cells. HT-1080-NT fibrosarcoma viability, CellTiter-Glo ATP luminescence, 48 h. Potency, µM (series often up to 46.1 µM), without a hit: at the highest dose activity, negative = less viability, actives largely listed as cytotoxic. 360,000 compounds, 1.6% hits. AID 686970;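 further: NT is the 2HG producing partner of a matched IDH1 knockdown line; potency means the concentration at half of the fitted maximal effect; 0% = DMSO-treated cells and -100% = media-only wells without cells; nearly all actives have a fitted effect of over 55% in size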
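HT-1080-NT; 750 cells/well; 5% FBS RPMI; 48 h compound, 37 degrees C; CellTiter-Glo luminescence; curve fitting and curve-class assignment.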
Active calls of the source: *; [ ] = remark or other dose. Many of the other results were omitted from the sample, so hits are more common in it than they were. Unless noted, the call rests on the fitted dose curve; in most records, active means well fitted curve in the direction sought with a large enough effect; inconclusive means small, poorly fitted or top-dose-only effect, or another doubt; inactive means no such curve, though single readings can be large; an effect the other way counts as inactive or inconclusive. Unless noted, on the % scale 0 is the no-effect control and ±100 the full control effect.

For O=c1[nH]c2ccccc2cc1-c1nnn(-c2ccc(F)cc2)n1 the results were DT40 TDP1 no CPT inconclusive, HT1080 IDH1KD tx -10%, DT40 TDP1 CPT inconclusive, ALOX12 inh inconclusive, IL1B secr inh -2 and HT1080-NT tox -2%.
CC(C)(C)NC(=O)COC(=O)CNC(=O)C1CCCCC1 was read as DT40 TDP1 no CPT 5% and DT40 TDP1 CPT -5%.
Cc1nc2c(C(=O)NC(C)c3ccccc3)cnn2c(C)c1Cc1ccccc1 (stereo unspecified) was read as DT40 TDP1 no CPT inconclusive, DT40 TDP1 CPT 13µM* and ALOX12 inh inconclusive.
For N#CC1(c2ccc(NC(=O)c3cccnc3NCc3ccncc3)cc2)CCCC1 the results were ALOX12 inh -34%[57.4 µM].
For O=C(Nc1ccccc1Cl)c1cc(C2CCCCN2S(=O)(=O)c2ccc(F)cc2F)on1 (stereo unspecified) the results were DT40 TDP1 no CPT 21µM*, HT1080 IDH1KD tx -28%, DT40 TDP1 CPT 16µM*, ALOX12 inh 0%, IL1B secr inh 42 and HT1080-NT tox 1%.
Screening CCOc1cc(C(=O)Nc2cnc3ccccc3c2)ccc1OC returned ALOX12 inh -5%.
Cc1ccc(CNC(=O)C(C)n2c(=O)cc(-c3ccccc3)c3c(C)nn(C)c32)cc1 (stereo unspecified) was read as DT40 TDP1 no CPT inconclusive, DT40 TDP1 CPT 18µM* and ALOX12 inh inconclusive.
Screening Cc1ccc(-c2ccc(C(=O)NCc3ccccc3)o2)c2ccccc12 returned DT40 TDP1 no CPT inconclusive, HT1080 IDH1KD tx -6%, DT40 TDP1 CPT 23µM*, ALOX12 inh -28%, IL1B secr inh -22 and HT1080-NT tox -1%.
Cc1ccc(NC(=O)c2cc(-c3ccc(C)o3)nc3ccccc23)cc1 was read as DT40 TDP1 no CPT inconclusive, HT1080 IDH1KD tx inconclusive, DT40 TDP1 CPT inconclusive, ALOX12 inh 4.5µM*, IL1B secr inh 19 and HT1080-NT tox inconclusive.
COc1ccc(C(=O)N2CCC(n3cc(-c4nc(C)no4)nn3)C2)cc1 (stereo unspecified) was read as ALOX12 inh 11%.
For O=C(NNC(=S)NC(=O)c1cccnc1)c1ccc(F)cc1 the results were DT40 TDP1 no CPT inconclusive, HT1080 IDH1KD tx -12%, DT40 TDP1 CPT -26%, ALOX12 inh inconclusive, IL1B secr inh -3 and HT1080-NT tox -8%.
`CCOCC(=O)N1CCC2(CCC(=O)N(CC3CC3)CC2)CC1` gave ALOX12 inh 30%.
Screening O=C1CC(c2cc(Br)ccc2F)c2cc3c(cc2N1)CCC3 (stereo unspecified) returned DT40 TDP1 no CPT 2.6µM*, HT1080 IDH1KD tx 1.3µM*, DT40 TDP1 CPT 2.9µM*, ALOX12 inh 5%, IL1B secr inh 55 and HT1080-NT tox 1.8µM*.
For Cc1cc(C(=O)NCC2(c3ccccc3)CCC2)cc(S(N)(=O)=O)c1C the results were ALOX12 inh 12%.
For COc1cc(CNC(=O)c2cccc(COc3ccc(Cl)cc3)c2)cc(OC)c1 the results were DT40 TDP1 no CPT 16µM*, HT1080 IDH1KD tx -13%, DT40 TDP1 CPT inconclusive, ALOX12 inh -13%, IL1B secr inh -12 and HT1080-NT tox -6%.

Screening data from PubChem.
